Screening data from PubChem.
PLCb3 inh: human PLC-beta3 inhibitors, primary screen, biochemical, fluorescence | 1-phosphatidylinositol 4,5-bisphosphate phosphodiesterase beta-3 (Homo sapiens), Q01970 | Purified PLC-beta3, fluorogenic substrate | inhibition, % at 12.2 µM | 370,000 tested, 0.18% active | AID 720704, 2013; in the data active = inhibition above about 11%
NPR1 activator: GC-A stimulated cGMP production enhancers – HEK293 GC-A cells, cGMP TR-FRET, EC30 ANP, primary screen. Atrial natriuretic peptide receptor 1 (Homo sapiens), P16066. 0% at EC30 ANP, 100% saturating ANP. 370,000 tested, 0.14% active. AID 1671463, 2021. activation, % at 10 µM; in the data active = activation above about 40%
Target sequence (P16066 whole entry, looked up): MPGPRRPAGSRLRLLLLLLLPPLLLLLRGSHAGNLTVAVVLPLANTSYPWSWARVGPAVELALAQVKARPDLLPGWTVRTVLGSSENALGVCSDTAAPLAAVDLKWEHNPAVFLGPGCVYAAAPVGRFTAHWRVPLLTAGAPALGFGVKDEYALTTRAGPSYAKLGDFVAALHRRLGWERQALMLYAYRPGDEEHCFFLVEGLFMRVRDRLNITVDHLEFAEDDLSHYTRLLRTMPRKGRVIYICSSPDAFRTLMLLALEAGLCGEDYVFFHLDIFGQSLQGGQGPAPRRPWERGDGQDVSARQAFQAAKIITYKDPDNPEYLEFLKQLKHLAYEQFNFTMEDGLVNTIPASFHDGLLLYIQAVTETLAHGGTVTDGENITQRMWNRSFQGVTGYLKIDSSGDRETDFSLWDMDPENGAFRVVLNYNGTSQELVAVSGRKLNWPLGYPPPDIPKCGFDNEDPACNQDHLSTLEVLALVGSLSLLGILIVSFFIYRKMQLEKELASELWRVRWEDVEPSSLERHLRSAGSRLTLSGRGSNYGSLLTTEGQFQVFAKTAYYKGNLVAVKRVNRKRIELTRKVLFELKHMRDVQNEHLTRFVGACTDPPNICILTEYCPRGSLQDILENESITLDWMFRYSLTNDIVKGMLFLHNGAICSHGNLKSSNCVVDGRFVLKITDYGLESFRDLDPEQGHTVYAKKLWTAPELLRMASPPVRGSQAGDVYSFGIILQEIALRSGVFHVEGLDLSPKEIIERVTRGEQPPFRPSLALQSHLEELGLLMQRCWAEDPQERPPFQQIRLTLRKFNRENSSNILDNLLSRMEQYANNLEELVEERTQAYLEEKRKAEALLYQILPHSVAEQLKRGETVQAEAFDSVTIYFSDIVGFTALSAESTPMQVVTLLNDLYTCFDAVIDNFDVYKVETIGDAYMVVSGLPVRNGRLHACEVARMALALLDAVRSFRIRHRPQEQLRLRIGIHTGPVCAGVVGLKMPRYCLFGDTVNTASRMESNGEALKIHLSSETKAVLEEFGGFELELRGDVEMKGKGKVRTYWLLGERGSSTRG
M18AAP inhibitor: PfM18AAP inhibitors, malaria aminopeptidase, primary screen, biochemical, QFRET, recombinant enzyme; M18 aspartyl aminopeptidase (Plasmodium falciparum 3D7); H-Glu-NHMec fluorogenic cleavage; inhibition, % at 7.35 µM; 290,000 tested, 1.2% active; AID 1822, 2009;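 active = inhibition above the campaign mean inhibition over all tested compounds plus 3 SD, cut at about 28% in these data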
GC-B act: human GC-B receptor activators, primary screen, HEK293 GC-B cells, cGMP TR-FRET, EC30 CNP; Atrial natriuretic peptide receptor 2 (Homo sapiens), P20594; 370,000 tested, 0.11% active; activation, % at 10 µM; 0% at EC30 CNP, 100% saturating CNP;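 active = activation at 10 µM reaching about 35% in either raw or pattern-adjusted values, limit read from the data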
Rce1 inh: yeast Rce1p protease inhibitors, primary screen, biochemical, fluorescence, cell-free homogeneous | CAAX prenyl protease 2 (Saccharomyces cerevisiae (strain ATCC 204508 / S288c)), Q03530 | yeast membranes, quenched prenylated peptide cleavage fluorescence | calls only | 290,000 tested, 0.27% active;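 active = fall in fluorescence gain of 50% or more versus controls, with final raw signal at or below 3038400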
PLCg1 inh: PLC-gamma1 enzyme inhibitors, primary screen, biochemical, fluorescence, purified enzyme. 1-phosphatidylinositol 4,5-bisphosphate phosphodiesterase gamma-1 (Homo sapiens), P19174. fluorogenic substrate. inhibition, % at 12.2 µM. 370,000 tested, 0.84% active; in the data active = inhibition above about 9.5%
Of the large screens only hits and unclear results are named; the others gave an inactive call. Shown are actives, neighbours in structure and some others; about 2.2% of the full set was active somewhere.

Cc1nc(N2CCCCC2)c2c(C)c(C(=O)Nc3ccccc3C(F)(F)F)sc2n1	Rce1 inh active
Nc1nnc(-c2ccccc2Cl)s1	none
CCCCOc1ccc(C(=O)NCC(=O)OC2CCOC2=O)cc1 (stereo not given)	NPR1 activator 57
Cc1csc(SCC(=O)c2c(N)n(CC(C)C)c(=O)n(C)c2=O)n1	none
Cc1cc(=O)[nH]c(SCC(=O)Nc2nc(-c3ccccc3)cs2)n1	none
COC(=O)CSc1nn(-c2ccc(F)cc2)c(=S)s1	NPR1 activator 40
COc1ccc(-n2c(SCC(=O)Nc3cc(C)on3)nc3c([nH]c4ccccc43)c2=O)cc1OC	NPR1 activator 72
Cc1[nH]nc2c1C(c1ccc(F)cc1)C1=C(CC(C)(C)CC1=O)N2 (stereo not given)	Rce1 inh active
COc1ccc(-n2c(-c3ccco3)n[nH]c2=S)cc1	none
O=C1CCCN1CCCNc1nc2c(S(=O)(=O)c3ccccc3)nnn2c2ccc(Cl)cc12	GC-B act 47.8
COc1ccc(C(=O)NCC2CCN(C(=O)C(=O)c3cc4ccccc4o3)CC2)c(OC)c1	none (no result: M18AAP inhibitor, Rce1 inh)
Cc1nn(C)cc1-c1n[nH]c(=S)n1-c1ccc(Cl)cc1	M18AAP inhibitor 30
COC(=O)[C@@H]1C[C@@H](c2ccccc2)[C@H](C)C1(C)C	PLCg1 inh 9.7 (no result: M18AAP inhibitor, Rce1 inh)
O=C(CSc1nnc(-c2ccccc2F)o1)OCc1ccccc1	NPR1 activator 61
O=C1c2cccn2CC2Cc3ccccc3N12 (stereo not given)	none (no result: M18AAP inhibitor, Rce1 inh)
COC(C/C=C\C(=O)COCc1ccccc1)OC	none (no result: PLCb3 inh, NPR1 activator, M18AAP inhibitor, GC-B act, PLCg1 inh)
COC(=O)C[C@@H]1CC[C@H]2[C@H](COc3ccc(NC(=O)C4CCC4)cc3C(=O)N2C)O1	none (no result: M18AAP inhibitor, Rce1 inh)
Cc1cccc(NC(=S)NNC(=O)c2ccc(O)cc2O)c1C	M18AAP inhibitor 29
O=C(Nc1ncccn1)c1ccc([N+](=O)[O-])cc1	Rce1 inh active
C=CCN(CC#Cc1ccccc1)Cc1ccc(OC)cc1OC	none (no result: M18AAP inhibitor, Rce1 inh)
COc1cc2c(cc1OC)C(c1cccs1)N(C(=O)C(C)C)CC2 (stereo not given)	none
COc1ccc(OC)c(NC(=O)c2c(NC(=O)CCC(=O)O)sc3c2CCCCC3)c1	M18AAP inhibitor 37
COc1cc(C(=O)NNC(=O)c2cccc(Cl)c2)ccc1OCC(=O)N1CCOCC1	none (no result: M18AAP inhibitor, Rce1 inh)
CC(=NNc1ccc2ccccc2n1)c1ccccn1	none (no result: M18AAP inhibitor, Rce1 inh)
O=[N+]([O-])c1cc2c(cc1CN1CCN(c3ccccc3F)CC1)OCO2	M18AAP inhibitor 29
Cc1oc2ccc(OC(C(=O)O)c3ccccc3)cc2c1C(=O)O (stereo not given)	PLCg1 inh 9.9
Cc1cc(=O)n2ccccc2c1C#N	Rce1 inh active
c1nc(NCc2ccc3c(c2)OCO3)c2cc(-c3ccoc3)ccc2n1	NPR1 activator 42.0, GC-B act 46.4 (no result: M18AAP inhibitor, Rce1 inh)
CCC[C@H]1[C@@H](NC(=O)C(c2ccccc2)c2ccccc2)CC[C@@]23CCCN2C(=O)CCC[C@@H]13	none (no result: M18AAP inhibitor, Rce1 inh)
COc1ccc2c(c1)cc(C(=O)N[C@@H](CCSC)C(=O)N1CCC(C(=O)O)CC1)n2C	Rce1 inh active
CC1(C)Cc2c(c(N3CCOCC3)nc3sc4c(NCc5ccccc5)nnnc4c23)CS1	NPR1 activator 47, GC-B act 50
CCC(C)(C)NC(=O)c1cc(C(=O)OC)cc([N+](=O)[O-])c1	none
CC(=O)NC1C(=O)N(CCN2CCOCC2)c2ccc(C)cc21 (stereo not given)	M18AAP inhibitor 48 (no result: PLCb3 inh, NPR1 activator, GC-B act, PLCg1 inh)
COC(C/C=C/C(=O)[C@H](C)OCc1ccccc1)OC	Rce1 inh active (no result: PLCb3 inh, NPR1 activator, M18AAP inhibitor, GC-B act, PLCg1 inh)
Cc1nc2ccccn2c1-c1csc(Nc2cccc(C(=O)O)c2)n1	M18AAP inhibitor 30.7
CS(=O)(=O)c1ccc(OC[C@@H](O)CN2CCC(C(O)(c3ccccc3)c3ccccc3)CC2)cc1	none (no result: M18AAP inhibitor, Rce1 inh)
COC(=O)c1cc(-c2ccc(C(C)=O)cc2)c(=O)n2c1CCC2	none (no result: M18AAP inhibitor, Rce1 inh)
CCOC(=O)[C@]12CCCC3=C1N(CCC3)C(=O)[C@@H](CC(=O)NCc1cccc(C(F)(F)F)c1)C2	none (no result: M18AAP inhibitor, Rce1 inh)
Cn1c(=O)c2c([nH]c(=S)n2Cc2ccc(Cl)cc2)n(C)c1=O	M18AAP inhibitor 30
CC(C)C[C@H]1CN([C@@H](Cc2ccc(O)cc2)CN2CCC[C@@H]2CN2C(=O)C(=O)NC[C@@H]2Cc2ccccc2)C(=O)C(=O)N1CC1CCCCC1	PLCg1 inh 13 (no result: M18AAP inhibitor, Rce1 inh)
Cc1nc(NC(=O)c2cccc(-c3cc4ccccc4oc3=O)c2)ccc1Br	Rce1 inh active
CCN(CC)c1ccc(-n2c(C)c(C(C)=O)c(C(C)=O)c2C)cc1	M18AAP inhibitor 28
COc1ccccc1Oc1c(C)oc2c(CN3CCN(CCO)CC3)c(O)ccc2c1=O	Rce1 inh active
COc1ccc(OC)c(Nc2nc(-c3c(C)nc4ncccn34)cs2)c1	none
CCCCCSc1nc(N2CCOCC2)c2c(c1C#N)CC(C)(C)OC2	NPR1 activator 44, GC-B act 47
COc1cc(NC(=S)Nc2cccc(Cl)c2Cl)c(OC)cc1Cl	M18AAP inhibitor 29.0
CC(C)(C)N(Cc1cn(Cc2ccccc2)nn1)S(=O)(=O)c1ccccc1Br	none (no result: M18AAP inhibitor, Rce1 inh)
CC(C)C[C@H]1COc2cc(F)ccc2S(=O)(=O)N1C	none (no result: M18AAP inhibitor, Rce1 inh)
O=[N+]([O-])c1ccc(Nc2ccccc2)c2nonc12	none
OCCN(CCO)c1ccc2ccccc2c1	Rce1 inh active
C=CCN1C(C(=O)OCC)CSCCS1(=O)=O (stereo not given)	none (no result: M18AAP inhibitor, Rce1 inh)
CCc1cc2c(SCC(=O)c3ccc(Cl)s3)ncnc2s1	PLCg1 inh 10
CCCOC(=O)CSc1nc(N2CCOCC2)c2c(c1C#N)CC(C)(C)OC2	none
COC(=O)/C(=C/c1ccco1)NC(=O)c1ccc(Br)o1	none
COC(CNC(=O)[C@H](Cc1ccccc1)NC1(C(=O)NC2CCCCC2)CCC1)OC	none (no result: M18AAP inhibitor, Rce1 inh)
Cc1ccc2nc(NC(=O)C3CCCN(S(=O)(=O)c4cccnc4)C3)sc2c1 (stereo not given)	NPR1 activator 48
COc1ccc(OC)c(/C=C2\NC(=O)NC2=O)c1	none
C=CCn1c(SCC(=O)c2ccc(-c3ccccc3)cc2)nnc1-c1ccc(OC)cc1	none (no result: M18AAP inhibitor, Rce1 inh)
Cc1nnc(NC(=O)CSc2nnc(-c3ccco3)o2)s1	M18AAP inhibitor 29 (no result: PLCb3 inh, NPR1 activator, GC-B act, PLCg1 inh)
CCCn1c(SCCc2ccccc2)nc2c1c(=O)[nH]c(=O)n2C	none
Cn1c(=O)oc2cc(S(=O)(=O)N3CCN(CCO)CC3)ccc21	none (no result: M18AAP inhibitor, Rce1 inh)
